KB-3-1 cytotox: qHTS assay for MDR1-selective chemotherapeutics: Primary screen using the parental adenocarcinoma cell KB-3-1 | KB-3-1 viability, CellTiter-Glo ATP luminescence, 72 h | Potency, µM (doses to about 46.1 µM), most hits filed as cytotoxic | 400,000 compounds, 1.4% hits | AID 1347075, 2019; note: nearly all actives have a fitted effect of over 60% in size
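Screening of KB-3-1 cells (DMEM, 10% FBS, phenol-red free) ran from lowest to highest compound concentration; after 72 h at 37 °C viability was read luminescently and curves fitted.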
HT1080NT lethal: qHTS for induction of synthetic lethality in tumor cells producing 2HG: qHTS for the HT-1080-NT fibrosarcoma cell line; AID 686970, 2013; Potency, µM (series often up to 46.1 µM), inactives show at the top dose activity, negative = less viability, usual class: cytotoxic; 360,000 compounds, 1.6% hits; HT-1080-NT fibrosarcoma viability, CellTiter-Glo ATP luminescence, 48 h;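 note: NT is the 2HG producing partner of a matched IDH1 knockdown line; 0% = DMSO-treated cells and -100% = media-only wells without cells; nearly all actives have a fitted effect of over 55% in size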
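Viability of the 2HG-overproducing fibrosarcoma line after 48 hours of compound exposure at 37 degrees C was determined by luminescence with CellTiter-Glo, and concentration-effect curves were then fitted and categorized.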
HT1080 IDH1KD tx: qHTS for induction of synthetic lethality in tumor cells producing 2HG: qHTS for the HT-1080-IDH1KD cell line | Potency, µM (series often up to 46.1 µM), inactives show at the top dose activity, negative = toxicity, hits mostly cytotoxic | AID 686971, 2013 | 360,000 compounds, 2% hits | HT-1080 IDH1 knockdown viability, ATP luminescence, 48 h;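 note: 0% = DMSO wells and -100% = cell-free medium wells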
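Assay cells: HT-1080 with IDH1 knockdown, 750 per well, RPMI/5% FBS. Exposure: 48 h at 37 °C following 2 h pre-incubation. Read: CellTiter-Glo luminescence; fitted concentration-response, curve class assigned.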
DT40 TDP1 no CPT: qHTS for Inhibitors of human tyrosyl-DNA phosphodiesterase 1 (TDP1): qHTS in cells in absence of CPT; DT40 Tdp1-/- hTDP1 cells, no CPT, ATP luminescence, 48 h; Potency, µM (titrated, usually from 46.2 µM), for inactives: at the top dose activity change, negative = growth inhibition, actives largely listed as inhibitors; 420,000 compounds, 15% hits; note: nearly all actives have a fitted effect of over 55% in size
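Compound effects on proliferation are scored in DT40 Tdp1-/-;hTDP1 cells in the absence of CPT. ATP levels (CellTiter-Glo luminescence) are recorded after a ≥48 hr, 37 °C incubation.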
KB-V1 cytotox: qHTS assay for MDR1-selective chemotherapeutics: Primary screen using the drug-selected MDR subline cells KB-V1. KB-V1 MDR cells viability, CellTiter-Glo, 72 h. 400,000 compounds, 3.4% hits. Potency, µM (highest dose often 46.1 µM), hits mostly cytotoxic; note: nearly all actives have a fitted effect of over 60% in size
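Compound-treated KB-V1 multidrug-resistant cells, 72 h, 37 degrees C; viability by CellTiter-Glo. Fitted qHTS curves give the values.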
TDP1 cell CPT: qHTS for Inhibitors of human tyrosyl-DNA phosphodiesterase 1 (TDP1): qHTS in cells in presence of CPT. AID 686979, 2013. Potency, µM (highest dose often 46.2 µM), for the others: at the highest dose activity change, negative = growth inhibition, usual class: inhibitors. chicken DT40 Tdp1-/-;hTDP1 cells + 20 nM CPT, ATP luminescence, 48 h. 420,000 compounds, 12% hits; note: nearly all actives have a fitted effect of over 55% in size
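Chicken DT40 Tdp1-/- cells complemented with human TDP1, 400 cells/well, exposed to compounds plus 20 nM camptothecin for at least 48 h at 37 C; viability read as ATP content by CellTiter-Glo luminescence.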
Starred values were filed as active, the others as inactive; i = inactive; u = inconclusive; x = no result shown; [ ] = another dose, or the depositor's remark. The list is not random: actives were taken first. Their share in the collection is about 19%. Calls come from the whole dose curve; as a rule, active = well fitted curve in the direction sought with a large enough effect; inconclusive = small, poorly fitted or top-dose-only effect, or another doubt; inactive = no such curve, though single readings can be large; an effect the other way counts as inactive or inconclusive. Unless noted, % is set by controls: 0 for no effect and ±100 for the full control effect; potency is the fitted concentration of half-maximal effect.

SMILES	KB-3-1 cytotox	HT1080NT lethal	HT1080 IDH1KD tx	DT40 TDP1 no CPT	KB-V1 cytotox	TDP1 cell CPT
COc1ccc(C(=O)N/N=C/c2ccc(OC)c(COc3ccccc3)c2)cc1	u	-12.9%	-3.0%	u	u	u
c1ccc(N/N=C(\Cc2ncc[nH]2)c2ccccc2)cc1	i	-18.4%	-15.7%	-1.3%	u	14.4%
Cc1ccc(C(=O)N/C(=C\c2ccccc2)C(=O)OCc2ccccc2)cc1	i	-1.3%	12.3%	u	u	29.1µM*
COc1ccc(S(=O)(=O)N2CCOCC2)cc1NC(=O)C1CCCCN1S(=O)(=O)c1ccccc1 (stereo unspecified)	i	0.7%	5.8%	u	i	u
COc1ccccc1CNC(=O)C1CC(c2cccc([N+](=O)[O-])c2)=NO1 (stereo unspecified)	u	-19.6%	u	23.1µM*	u	16.4µM*
Cc1ccc(S(=O)(=O)N2CCN(c3nc(-c4cccs4)nc(C)c3C)CC2)cc1	i	x	x	8.3%	i	9.7%
CCOC(=O)c1cc2ccccc2n1C1CCN(C)CC1	i	-29.2%	-29.3%	25.9µM*	u	u
O=C(NCCc1ccccc1F)c1cc(COc2ccc(F)cc2F)on1	i	23.1%	10.2%	-23.9%	i	-22.7%
O=C(C1CC1)N1CCc2cc(S(=O)(=O)N3CCCc4ccccc43)ccc21	i	0.1%	-1.2%	14.6µM*	u	u
COc1ccc(S(=O)(=O)NCc2cccnc2)cc1C(=O)N1CCCCC1	i	3.8%	1.8%	-6.3%	i	5.4%
CN(C)C=Nc1ccc2nc3c(cc2c1)[nH]c1ccccc13	i	-12.8%	-7.5%	11.6µM*	i	u
Cc1ccc(C(=O)C2=C(O)C(=O)N(CC3CCCO3)C2c2ccccc2F)o1 (stereo unspecified)	i	11.1%	17.7%	u	i	0.3%
COc1ccc(CN2CCCC(n3cc(C(=O)N4CCCCC4)nn3)C2)c(OC)c1C (stereo unspecified)	x	x	x	-18.4%	x	11.2%[9.04 µM]
COc1ccc(C(=O)O)cc1NC(=S)NC(=O)C(c1ccccc1)c1ccccc1	x	0.0%	4.6%	-10.0%	x	-27.1%
COC(=O)c1ccccc1-c1cc(C)cc2c1OC(CNC(=O)c1cnc(C)cn1)C2 (stereo unspecified)	x	x	x	18.4µM*	x	-11.6%[9.04 µM]
CCOC(=O)C1CCCN(C(=O)c2ccc3c(=O)n(Cc4ccccc4OC)c(=S)[nH]c3c2)C1 (stereo unspecified)	u	-25.6%	u	18.4µM*	i	u
Cc1ccc(NC(=O)Cn2c(=O)n(Cc3nc(C)no3)c(=O)c3cc4c(cc32)OCO4)c(C)c1	i	x	x	-15.3%	i	-12.5%
Cc1cc(NC(=O)Nc2cccc(Cl)c2)n(-c2ccccn2)n1	i	u	u	18.4µM*	u	u
O=C([C@H]1O[C@@H](n2ccc(=O)[nH]c2=O)[C@H](O)[C@@H]1O)N1CCN(Cc2ccccn2)CC1	i	18.7%	6.7%	-8.5%	i	-4.1%
O=C(CN1CCN(CC(=O)Nc2ccccc2F)CC1)Nc1ccc(Cl)c(C(F)(F)F)c1	i	x	x	6.51µM*	i	7.31µM*
O=C(COc1ccc(F)cc1)Nc1ccccc1C(=O)OCc1cc(=O)n2ccsc2n1	i	x	x	-15.6%	i	-3.7%
CCCN(CCC)C(=O)CSc1nc2ccccc2c(=O)n1C1CCCC1	i	-2.5%	u	13µM*	7.31µM*	13µM*
CCn1c(CN2CCCCC2)nc2cc(NC(=O)COc3ccc(C(C)(C)C)cc3)ccc21	i	x	x	8.2µM*	i	11.6µM*
COC(=O)c1ccccc1N(Cc1ccccc1)S(C)(=O)=O	i	7.1%	0.8%	-5.4%	i	-22.0%
Cn1cnc([N+](=O)[O-])c1Sc1nc(N)nc2c1ncn2C1OC(CO)C(O)C1O (stereo unspecified)	u	1.3µM*	1.3µM*	u	1.16µM*	u
SMILES	KB-3-1 cytotox	HT1080NT lethal	HT1080 IDH1KD tx	DT40 TDP1 no CPT	KB-V1 cytotox	TDP1 cell CPT
C=C1C(=O)O[C@H]2[C@H]1[C@@H](O)CC(=C)[C@@H]1CC(=O)[C@@H](C)[C@H]21	i	u	u	6.51µM*	i	5.17µM*
Cc1ccc(-c2cc(C(F)F)n3ncc(C(=O)Nc4c(C)nn(Cc5c(Cl)cccc5Cl)c4C)c3n2)cc1	i	-9.6%	-17.2%	14.6µM*	i	10.3µM*
Cc1ccc(NC(=O)C2CCCN2C(=O)c2cccs2)cc1C (stereo unspecified)	i	5.4%	-2.0%	-6.5%	i	-6.3%
CCCCOc1ccc(NC(=O)Nc2nnc(C)s2)cc1	i	-0.1%	-15.4%	-20.3%	i	-28.0%
Cc1ccc(NC(=O)/C=C/c2ccc([N+](=O)[O-])s2)cc1	u	u	u	3.66µM*	u	3.26µM*
CNC[C@H](CC1CCCCC1)NC[C@H](Cc1ccccc1)NCCC12CC3CC(CC(C3)C1)C2	u	20.6µM*	u	13µM*	18.4µM*	7.31µM*
CC[C@H](C)[C@@H](NC(=O)O[C@@H]1C(=O)c2cc(OC)ccc2O[C@H]1c1ccc(OC)c(Br)c1)C(=O)OC	i	0.0%	-1.0%	18.4µM*	i	u
COCCNC(=O)C1CCCN(Cc2ccccc2)CC1 (stereo unspecified)	u	15.6%	u	1.0%	u	-21.6%
COc1ccc(CNC(=O)C2CCN(C(=O)[C@@H]3Cc4ccccc4CN3)CC2)cc1	i	0.9%	2.3%	u	i	16.4µM*
COc1ccc(-c2cccc(-c3cc(=O)oc4cc(OC)cc(OC)c34)c2)cc1	0.651µM*	u	0.581µM*	0.651µM*	1.16µM*	1.3µM*
Cc1cccc(N=C2NN=C(c3c(C)[nH]c4ccccc34)CS2)c1	i	u	18.4µM*	u	u	u
Cc1ccc(NC(=O)/C=C/c2cccc(C(F)(F)F)c2)cc1	i	-15.3%	-0.3%	u	u	-1.4%

Screening results (PubChem BioAssay)
